Compound activity deposited in PubChem BioAssay by several laboratories.
Sampled rows, rich in hits. Any-hit rate of the full collection: about 4.1%.
Bead autofluor: flagged as autofluorescent in microsphere protease counterscreen; compound autofluorescence counterscreen, microsphere flow cytometry; active compounds read high; fluorescence intensity (test concentration not listed); 360,000 tested, 3.1% active; AID 624483; in the data active = fluorescence intensity above about 16000; inconclusive = no clear call, values can overlap the other calls
Anthrax LF prot: anthrax lethal factor protease inhibition; P15917; multiplex microsphere protease cleavage assay, LF; inhibition, % at 10 µM; 360,000 tested, 0.12% active; AID 588501; note: plate controls were buffer without enzyme for full effect and enzyme alone for no effect
MazF activator: activators of E. coli MazEF toxin-antitoxin RNase; P0AE70; AID 504720; activation, % at 20 µM; 350,000 tested, 0.32% active; FAM/BHQ RNA-DNA oligo cleavage fluorescence, 5 h; in the data active = activation above about 50%
Target sequence (P0AE70 whole entry, looked up): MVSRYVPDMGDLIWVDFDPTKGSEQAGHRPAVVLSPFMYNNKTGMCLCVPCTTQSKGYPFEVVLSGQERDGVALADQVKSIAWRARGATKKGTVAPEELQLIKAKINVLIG
BoNT-F LC inh: inhibitors of Botulinum neurotoxin F light chain protease; AID 588497; inhibition, % at 10 µM; Multiplex microsphere protease cleavage assay, flow cytometry; 360,000 tested, 0.22% active; in the data active = inhibition above about 35%, passing the limit was not always enough; inconclusive = no clear call, values can overlap the other calls; note: plate controls were buffer without enzyme for full effect and enzyme alone for no effect
BoNT A protease: inhibitors of Botulinum neurotoxin A light chain protease | multiplex microsphere protease substrate cleavage, flow cytometry | inhibition, % at 10 µM | 360,000 tested, 0.17% active | AID 588499; note: plate controls were buffer without enzyme for full effect and enzyme alone for no effect
DUSP3 inh: inhibitors of human VHR1 phosphatase (DUSP3); recombinant VHR phosphatase, pNPP absorbance; inhibition, % at 13.3 µM; 290,000 tested, 0.52% active; in the data active = inhibition above about 50%
Target sequence (P51452 whole entry, looked up): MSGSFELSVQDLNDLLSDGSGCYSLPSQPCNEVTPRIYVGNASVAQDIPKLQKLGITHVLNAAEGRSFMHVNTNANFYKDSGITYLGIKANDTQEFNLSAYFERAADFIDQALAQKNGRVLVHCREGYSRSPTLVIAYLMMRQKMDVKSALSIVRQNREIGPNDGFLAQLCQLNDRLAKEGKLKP
* hit, by the source's call. Cut-off read from the data, not from the text of the source, unless noted: active = inhibition above about 30%; inconclusive = no clear call, values can overlap the other calls; inactive = below that.

Results for CCOC(=O)C1CCCN(C(=S)Nc2ccc(Nc3ccccc3)cc2)C1 (stereo not drawn) ?
Bead autofluor: 3346; Anthrax LF prot: 1; MazF activator: 2; BoNT-F LC inh: -7; BoNT A protease: 0; DUSP3 inh: 5

Results for COc1ccc(OC)c(C2SCCN2S(C)(=O)=O)c1 (stereo not drawn) ?
Bead autofluor: 22914*; Anthrax LF prot: 1; MazF activator: -1; BoNT-F LC inh: 4; BoNT A protease: 0; DUSP3 inh: 9

What do the screens show for `COc1ccc2nc3oc(C(=O)NCCCOC(C)C)cc3cc2c1`?
Bead autofluor: 4091; Anthrax LF prot: -1; MazF activator: 7; BoNT-F LC inh: 5; BoNT A protease: 1; DUSP3 inh: 17

Results for COc1ccc2nc(SCC(=O)/C(C#N)=C(\C)N)[nH]c2c1 ?
Bead autofluor: 2730; Anthrax LF prot: -2; MazF activator: -3; BoNT-F LC inh: -6; BoNT A protease: 0; DUSP3 inh: 3

What do the screens show for `COc1ccc2[nH]c3c(c2c1)CCN1C(=O)C(CC(=O)NCCc2ccccn2)C[C@H](C(=O)N(C(C)C)C(C)C)[C@@]31C` (stereo partly drawn)?
Bead autofluor: 4083; Anthrax LF prot: 8; MazF activator: 7; BoNT-F LC inh: 2; BoNT A protease: 0

What do the screens show for `CCCOP(=O)(c1ccc(N(C)C)cc1)C(O)c1ccncc1` (stereo not drawn)?
Bead autofluor: 19418*; Anthrax LF prot: -8; MazF activator: 0; BoNT-F LC inh: 3; BoNT A protease: 2; DUSP3 inh: 7

How did COc1ccc(C(=O)Nc2ccc(N3CCN(Cc4ccccc4)CC3)cc2)cc1 do in these assays?
Bead autofluor: 4152; Anthrax LF prot: 2; MazF activator: 5; BoNT-F LC inh: -7; BoNT A protease: 0; DUSP3 inh: 26

Results for CC1CCCCC12NC(=O)N(CC(=O)N1CCN(C(=O)c3ccco3)CC1)C2=O (stereo not drawn) ?
Bead autofluor: 8073; Anthrax LF prot: -2; MazF activator: 4; BoNT-F LC inh: 3; BoNT A protease: 0

What do the screens show for `CC1(C(=O)NC2CCCC2)CCC(=O)N1Cc1ccc2c(c1)OCO2` (stereo not drawn)?
Bead autofluor: 25159*; Anthrax LF prot: -3; MazF activator: 4; BoNT-F LC inh: -7; BoNT A protease: -4; DUSP3 inh: 45

Results for Cc1ccc(NCC(=O)Nc2ccc(F)c(Cl)c2)cc1S(=O)(=O)N1CCOCC1 ?
Bead autofluor: 3959; Anthrax LF prot: -4; MazF activator: -6; BoNT-F LC inh: -2; BoNT A protease: 0

What do the screens show for `CCc1nc(SCCO)c2oc3ccccc3c2n1`?
Bead autofluor: 2822; Anthrax LF prot: -3; MazF activator: 4; BoNT-F LC inh: -5; BoNT A protease: 0; DUSP3 inh: 21

How did CCN(CC)CCC(=O)N1C/C(=C/c2ccccc2)C(=O)/C(=C\c2ccccc2)C1 do in these assays?
Bead autofluor: 3408; Anthrax LF prot: -1; MazF activator: 5; BoNT-F LC inh: -3; BoNT A protease: -1

What do the screens show for `COc1ccc(CN2CC(=O)N3[C@H]4c5ccccc5OC[C@@H]4[C@H](c4ccccc4)[C@]3(C)C2=O)cc1`?
Bead autofluor: 3848; Anthrax LF prot: 1; MazF activator: 52*; BoNT-F LC inh: -2; BoNT A protease: 0

What do the screens show for `CCOC(=O)c1cccnc1SC(CC)C(=O)NCc1ccco1` (stereo not drawn)?
Bead autofluor: 24254*; Anthrax LF prot: 0; MazF activator: 3; BoNT-F LC inh: -2; BoNT A protease: -1; DUSP3 inh: 8

Results for O=C1CCCN1CCCN1C(=O)N[C@@H](Cc2ccccc2)C1=O ?
Bead autofluor: 10248; Anthrax LF prot: -1; MazF activator: 5; BoNT-F LC inh: -5; BoNT A protease: -1; DUSP3 inh: 17

What do the screens show for `COc1ccc(-n2c(SCC(=O)Nc3cc(C)on3)nc3c(c2=O)SCC3)cc1OC`?
Bead autofluor: 7227; Anthrax LF prot: 0; MazF activator: 7; BoNT-F LC inh: 2; BoNT A protease: -5; DUSP3 inh: 57*

What do the screens show for `CS(=O)(=O)c1cnc2c(-c3ccc(F)cc3)cnn2c1N`?
Bead autofluor: 20368*; Anthrax LF prot: 0; MazF activator: 1; BoNT-F LC inh: -3; BoNT A protease: inconclusive; DUSP3 inh: 25

How did CC1(C)CC(=O)C(C(c2ccc(F)cc2)C2C(=O)CC(C)(C)CC2=O)C(=O)C1 do in these assays?
Bead autofluor: 2431; Anthrax LF prot: 2; MazF activator: -1; BoNT-F LC inh: -2; BoNT A protease: 1; DUSP3 inh: -11

What do the screens show for `Cc1ccc(-c2nnn(CC(=O)N(Cc3cccs3)C(C(=O)NC(C)(C)C)c3ccco3)n2)o1` (stereo not drawn)?
Bead autofluor: 11019; Anthrax LF prot: -3; MazF activator: 10; BoNT-F LC inh: 1; BoNT A protease: -1; DUSP3 inh: -8

What do the screens show for `CCCCOc1cccc(-c2nnc(N)s2)c1`?
Bead autofluor: 3386; Anthrax LF prot: 2; MazF activator: 5; BoNT-F LC inh: -1; BoNT A protease: 0; DUSP3 inh: 13

Results for CCOC(=O)C1CCN(c2nc3ccccc3nc2C(C#N)C(=O)OC(C)C)CC1 (stereo not drawn) ?
Bead autofluor: 2860; Anthrax LF prot: 5; MazF activator: 351*; BoNT-F LC inh: 21; BoNT A protease: 6; DUSP3 inh: -23

What do the screens show for `COc1ccccc1N(C(=O)c1snc(C(N)=O)c1N)C(C(=O)NCCC(C)C)c1ccco1` (stereo not drawn)?
Bead autofluor: 18096*; Anthrax LF prot: -2; MazF activator: -25; BoNT-F LC inh: 5; BoNT A protease: 4; DUSP3 inh: 8

Results for Cc1nc(-n2ncc(C#N)c2N)c2c3c(sc2n1)CCC3 ?
Bead autofluor: 22751*; Anthrax LF prot: 1; MazF activator: 12; BoNT-F LC inh: 1; BoNT A protease: 0; DUSP3 inh: 19

Results for COc1ccccc1NC(=O)CN1CCC(c2nc3ccccc3[nH]2)CC1 ?
Bead autofluor: 3108; Anthrax LF prot: 2; MazF activator: 13; BoNT-F LC inh: -2; BoNT A protease: 0; DUSP3 inh: 30

How did Cc1ccc(C)c(S(=O)(=O)N2CCN(C(=O)CCC(=O)NCc3ccc(Cl)cc3Cl)CC2)c1 do in these assays?
Bead autofluor: 2949; Anthrax LF prot: -1; MazF activator: 3; BoNT-F LC inh: -9; BoNT A protease: -1

What do the screens show for `Cc1onc(-c2ccccc2)c1C(=O)N1CCCSC1=Nc1ccccc1`?
Bead autofluor: 3264; Anthrax LF prot: 2; MazF activator: -1; BoNT-F LC inh: -7; BoNT A protease: 0; DUSP3 inh: 9

Results for O=C(c1ccc(Cn2cc(Br)cn2)cc1)N1CCN(c2ccccc2)CC1 ?
Bead autofluor: 23168*; Anthrax LF prot: 5; MazF activator: 0; BoNT-F LC inh: -1; BoNT A protease: 1; DUSP3 inh: 0
